In PubChem BioAssay:
Records with an inconclusive call do not appear. The source made the active and inactive calls.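 Rule for the calls, unless noted: active = viability loss from added drug above about 55%, and viability with drug at most 40%, in both replicates (limit read from the data, passing the limit was not always enough); inconclusive = both conditions met in only one replicate; inactive = neither replicate meets both conditions.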

What was measured:
[1] = reducers of endogenous Her2 protein level, primary screen, SKBR3 breast tumor cells, AlphaScreen, ATP viability (AID 461;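 active = Her2 level under about 52% in both replicate screens, with viability over 70% of control, limit read from the data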;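 for Her2 level: lower value means less Her2 protein in the cells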;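 for viability: percent of carrier control wells set as 100% viability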); conditions: 18-24 h, measured here: SKBR3 viability, ATP luminescence, at 10 µM
[2] = molecular target: Receptor tyrosine-protein kinase erbB-2 (Homo sapiens) (UniProt P04626); assay: as above; conditions: 18-24 h, at 10 µM, stronger effect = lower value
[3] = SK-BR-3 cell growth inhibitors, pilot screen, 24 h, human (AID 572;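 active = viability at or below 10% of carrier control in both of two separate runs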;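 note: compound exposure lasted between 18 and 24 h rather than exactly 24 h; 100% = carrier-treated control wells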); conditions: SK-BR-3 viability, CellTiter-Glo luminescence, at 10 µM, stronger effect = lower value
[4] = HUVEC growth inhibition – cell-based, human, primary screen (AID 575;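 active = viability at or below 30% in both replicate assays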;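 note: 100% = median of untreated cell wells with 0.1% DMSO on each plate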); conditions: HUVEC proliferation, CellTiter-Glo luminescence, 72 h; at 10 µM; stronger effect = lower value
[5] = growth inhibitors of H69AR lung tumor, primary screen, human, duplicate replicates (AID 580;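 active = viability at or under a set limit in both replicates, limit being median viability minus 3 SD, cut at about 48% in these data, passing the limit was not always enough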;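 note: 100% = mean luminescence of untreated wells and 0% = no signal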); conditions: H69AR lung tumor cells viability, ATP luminescence, 72 h; at 10 µM; stronger effect = lower value
[6] = reversal of MRP1-mediated doxorubicin resistance, pilot screen, H69AR cells, doxorubicin co-treatment (AID 601); conditions: CellTiter-Glo, 72 h, at 10 µM; for differential viability (reversal): stronger effect = higher value
[7] = 384-well plate pilot, post-Golgi transport modulator project, inhibition of yeast transport mutant growth (AID 636; in the data active = inhibition above about 31%); conditions: absorbance 615 nm, about 18 h, stronger effect = higher value
[8] = growth suppression of yeast trafficking mutant, preliminary HTS, modulators of trafficking downstream of Golgi apparatus project, 1536-format plate, OD 615 nm (AID 637; in the data active = inhibition above about 30%); conditions: yeast transport mutant growth, absorbance 615 nm, 18 h; stronger effect = higher value
[9] = OD615 S. cerevisiae growth inhibition, permissive medium, pilot counter-assay, permissive growth control for S. cerevisiae lifespan shortening project (AID 705;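 active = growth inhibition above 25% in both replicates, a cutoff set 3 SD above the mean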); conditions: OD615, 24 h, at 10 µM, stronger effect = higher value
[10] = Restrictive medium S. cerevisiae growth inhibition, OD615, pilot screen of yeast lifespan reduction project, restrictive growth control (AID 706;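 active = growth inhibition above a set limit, 3 SD over mean compound inhibition, in both replicates, cut at about 43% in these data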;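 note: modified DeaD lifespan yeast strain shifted to restrictive glucose medium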); conditions: OD615, 48 h, at 10 µM, stronger effect = higher value
[11] = viability gain of MRP-1-high H69AR cells under doxorubicin, pilot screen, MRP-1 activator project, CellTiter-Glo, duplicate (AID 807;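 active = viability increase at or above a cutoff of the median across tested compounds plus 3 SD, cut at about 8.5% in these data, passing the limit was not always enough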;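 note: compound pretreatment 18-22 h then 72 h combined with doxorubicin; 0% = doxorubicin alone and 100% = vehicle without doxorubicin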); conditions: H69AR viability with doxorubicin, CellTiter-Glo luminescence; at 10 µM; stronger effect = higher value
[12] = growth suppression of beta-catenin knockout HCT116, pilot screen, human colon tumor cells (AID 823;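 active = cell viability at or below a set limit in both duplicate runs, the limit being the all-compound median minus 4 SD, cut at about 23% in these data, passing the limit was not always enough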;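 note: 0% = wells killed by 20 µM Hyamine and 100% = untreated DMSO cell wells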); conditions: CellTiter-Glo, 60 h, at 10 µM, stronger effect = lower value
[13] = growth suppression of PTEN-deleted HCT116, pilot screen, cell-based, HCT116 clonal line, CellTiter-Glo (AID 824;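 active = viability at or below 27.92% in each of two runs, the all-compound median minus 4 SD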;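 note: 0% = 20 µM Hyamine control and 100% = vehicle cell control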); conditions: 60 h, at 10 µM, stronger effect = lower value
[14] = inhibitors of the yeast RAM network, pilot screen, dse1pr::URA3 reporter, 5-FOA selection (AID 869;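 active = inhibition over a set limit, the all-compound mean plus 3 SD, in both replicate runs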;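 note: 0% = DMSO wells with no growth and 100% = 10 µM 1-NA-PP1 with full growth; RAM network block rescues cells from 5-FOA so hits raise OD615 growth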); conditions: S. cerevisiae dse1pr::URA3 5-FOA growth, OD615, 2 d; at 10 µM; stronger effect = higher value; strain carries analog-sensitive mutant Cbk1 kinase
[15] = RAM signaling pathway blockade in yeast – S. cerevisiae, Pdr1DBD-CYC8 efflux-inhibited sensitized strain, primary screen (AID 1298;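 active = RAM network inhibition above 8.4% in each of two replicates, 3 SD over the compound average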;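 note: 0% = DMSO untreated cells without growth and 100% = 10 µM 1-NA-PP1 full growth; higher means more yeast growth rescued from 5-FOA killing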); conditions: S. cerevisiae cbk1-as DSE1-URA3 strain, 5-FOA growth OD615, 2 d; at 50 µM; stronger effect = higher value
[16] = H69AR cells + 2 uM doxorubicin, measured here: viability with 2 uM doxorubicin, stronger effect = lower value
[17] = H69AR cells, compound alone cytotoxicity

Receptor tyrosine-protein kinase erbB-2 (Homo sapiens), sequence (P04626 whole entry, looked up): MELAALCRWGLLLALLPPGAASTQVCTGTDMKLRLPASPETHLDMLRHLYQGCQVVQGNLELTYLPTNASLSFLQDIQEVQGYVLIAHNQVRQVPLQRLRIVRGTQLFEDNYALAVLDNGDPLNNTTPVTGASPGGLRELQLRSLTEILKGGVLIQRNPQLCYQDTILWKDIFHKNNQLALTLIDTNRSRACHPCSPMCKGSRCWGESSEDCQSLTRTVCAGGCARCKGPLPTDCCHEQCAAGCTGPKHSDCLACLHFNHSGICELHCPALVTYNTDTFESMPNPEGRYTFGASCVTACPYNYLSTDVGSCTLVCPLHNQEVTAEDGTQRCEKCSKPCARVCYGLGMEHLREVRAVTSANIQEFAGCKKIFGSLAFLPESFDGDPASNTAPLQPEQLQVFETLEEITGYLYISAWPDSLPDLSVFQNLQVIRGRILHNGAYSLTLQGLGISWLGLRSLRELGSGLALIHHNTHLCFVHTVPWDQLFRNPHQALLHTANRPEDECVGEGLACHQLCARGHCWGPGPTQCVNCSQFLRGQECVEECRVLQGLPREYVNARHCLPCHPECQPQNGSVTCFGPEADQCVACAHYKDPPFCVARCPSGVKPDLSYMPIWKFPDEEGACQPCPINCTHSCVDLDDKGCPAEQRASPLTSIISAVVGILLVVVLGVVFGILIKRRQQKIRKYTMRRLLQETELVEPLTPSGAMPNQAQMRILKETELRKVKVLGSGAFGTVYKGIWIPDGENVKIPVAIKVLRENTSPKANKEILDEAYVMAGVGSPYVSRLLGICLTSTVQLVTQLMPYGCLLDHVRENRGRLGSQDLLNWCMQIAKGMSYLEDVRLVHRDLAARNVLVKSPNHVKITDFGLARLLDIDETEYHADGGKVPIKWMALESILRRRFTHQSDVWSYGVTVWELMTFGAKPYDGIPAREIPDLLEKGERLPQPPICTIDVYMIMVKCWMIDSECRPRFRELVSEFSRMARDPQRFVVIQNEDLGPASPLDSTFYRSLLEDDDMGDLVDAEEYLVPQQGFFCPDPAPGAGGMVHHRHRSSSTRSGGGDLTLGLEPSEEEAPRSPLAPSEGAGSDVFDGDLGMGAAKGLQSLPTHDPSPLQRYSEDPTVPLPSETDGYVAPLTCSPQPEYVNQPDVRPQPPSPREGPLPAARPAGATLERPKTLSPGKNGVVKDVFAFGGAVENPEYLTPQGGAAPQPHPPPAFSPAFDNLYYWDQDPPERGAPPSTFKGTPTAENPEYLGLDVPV

CC(c1ccccc1)n1cnc2ccccc21 (stereo not given)
93.3%: viability [6, 16]
82%: viability [1]
93.5%: viability [6, 17]
inactive: Her2 level [2] 104% | viability [3] 82% | viability [4] 93.4% | viability [5] 93.5% | differential viability (reversal) ([6]; H69AR cells + 2 uM doxorubicin) 0.135% | inhibition [7] -1.15% | inhibition [8] 0.33% | growth inhibition [9] -3.42% | growth inhibition [10] 0.48% | viability increase [11] -1.05% | viability [12] 103% | viability [13] 95.2% | inhibition [14] -0.115% | RAM network inhibition [15] 0.83%

CC1=C(C(=O)Nc2ccccc2)C(c2ccccn2)n2nc(CCCO)nc2N1 (stereo not given)
inactive: Her2 level [2] 105% | viability [3] 94.5% | viability [4] 101% | viability [5] 95.6% | differential viability (reversal) ([6]; H69AR cells + 2 uM doxorubicin) 1.47% | inhibition [7] -5.73% | inhibition [8] -3.33% | growth inhibition [9] -14.1% | growth inhibition [10] -8.68% | viability increase [11] -0.39% | viability [12] 96.3% | viability [13] 92.9% | inhibition [14] 1.56% | RAM network inhibition [15] 5.48%
94.1%: viability [6, 16]
95.6%: viability [6, 17]
94.5%: viability [1]

CCOC(=O)CN(C(=O)c1ccccc1)c1ccccc1C
94%: viability [6, 16]
93%: viability [1]
inactive: Her2 level [2] 108% | viability [3] 93% | viability [4] 104% | viability [5] 109% | differential viability (reversal) ([6]; H69AR cells + 2 uM doxorubicin) 15.2% | inhibition [7] 0.78% | inhibition [8] -11% | growth inhibition [9] -12.9% | growth inhibition [10] 6.67% | viability increase [11] -0.66% | viability [12] 91.8% | viability [13] 94.2% | inhibition [14] 0.91% | RAM network inhibition [15] 1.96%
109%: viability [6, 17]

CCN(CC)C(=O)COC(=O)c1ccc(O)cc1
91.2%: viability [6, 17]
96.7%: viability [6, 16]
90.5%: viability [1]
inactive: Her2 level [2] 102% | viability [3] 90.5% | viability [4] 103% | viability [5] 91.2% | differential viability (reversal) ([6]; H69AR cells + 2 uM doxorubicin) -5.45% | inhibition [7] 1.73% | inhibition [8] -5.97% | growth inhibition [9] -6.88% | growth inhibition [10] -17.4% | viability increase [11] 0.25% | viability [12] 95.6% | viability [13] 101% | inhibition [14] 1.32% | RAM network inhibition [15] -0.27%

O=C(c1ccc(CSCc2ccccc2F)o1)N1CCN(c2ccc(N3CCOCC3)nn2)CC1
84.5%: viability [1]
inactive: Her2 level [2] 76% | viability [3] 84.5% | viability [4] 54.7% | viability [5] 79.7% | differential viability (reversal) ([6]; H69AR cells + 2 uM doxorubicin) -5.4% | inhibition [7] 0.9% | inhibition [8] -0.17% | growth inhibition [9] 1.75% | growth inhibition [10] 17.4% | viability increase [11] -4.06% | viability [12] 83.6% | viability [13] 89.7% | inhibition [14] 1.54% | RAM network inhibition [15] 2.93%
79.7%: viability [6, 17]
85%: viability [6, 16]

CCCCOCCCNC(=O)COc1ccccc1
94.1%: viability [6, 17]
inactive: Her2 level [2] 104% | viability [3] 103% | viability [4] 102% | viability [5] 94.1% | differential viability (reversal) ([6]; H69AR cells + 2 uM doxorubicin) -2.32% | inhibition [7] -5.54% | inhibition [8] -2.46% | growth inhibition [9] -2.82% | growth inhibition [10] -5.04% | viability increase [11] -1.43% | viability [12] 94.5% | viability [13] 97.5% | inhibition [14] 0.215% | RAM network inhibition [15] -0.62%
103%: viability [1]
96.4%: viability [6, 16]

CCOC(=O)C(CC)Sc1ncnc2nc[nH]c12 (stereo not given)
inactive: Her2 level [2] 106% | viability [3] 104% | viability [4] 103% | viability [5] 101% | differential viability (reversal) ([6]; H69AR cells + 2 uM doxorubicin) 13% | inhibition [7] 0.13% | inhibition [8] -7.27% | growth inhibition [9] -11% | growth inhibition [10] -11.7% | viability increase [11] -1.92% | viability [12] 97.5% | viability [13] 91.9% | inhibition [14] 1.79% | RAM network inhibition [15] 2.41%
88.2%: viability [6, 16]
104%: viability [1]
101%: viability [6, 17]

COc1ccc(S(=O)(=O)Cc2ccc(C(=O)NCCc3ccc(S(N)(=O)=O)cc3)o2)cc1
91.7%: viability [6, 17]
94.5%: viability [1]
79.6%: viability [6, 16]
inactive: Her2 level [2] 114% | viability [3] 94.5% | viability [4] 91.6% | viability [5] 91.7% | differential viability (reversal) ([6]; H69AR cells + 2 uM doxorubicin) 12.1% | inhibition [7] -4.13% | inhibition [8] -2.67% | growth inhibition [9] -0.09% | growth inhibition [10] -4.47% | viability increase [11] 0.71% | viability [12] 102% | viability [13] 99.1% | inhibition [14] 0.71% | RAM network inhibition [15] 0.1%

CC1CCCCC1NC(=O)Cn1ncc2ccccc21 (stereo not given)
90.4%: viability [6, 17]
85.4%: viability [6, 16]
104%: viability [1]
inactive: Her2 level [2] 104% | viability [3] 104% | viability [4] 82.1% | viability [5] 90.4% | differential viability (reversal) ([6]; H69AR cells + 2 uM doxorubicin) 4.98% | inhibition [7] -2.93% | inhibition [8] 0.33% | growth inhibition [9] -12.1% | growth inhibition [10] -9.67% | viability increase [11] -1.21% | viability [12] 98.6% | viability [13] 95.7% | inhibition [14] 1.98% | RAM network inhibition [15] 0.04%

O=C(Nc1ccc(N2CCCC2)cc1)c1ccc(Br)o1
101%: viability [6, 17]
inactive: Her2 level [2] 93.5% | viability [3] 93.5% | viability [4] 94.3% | viability [5] 101% | differential viability (reversal) ([6]; H69AR cells + 2 uM doxorubicin) 15.6% | inhibition [7] 0.27% | inhibition [8] 1.97% | growth inhibition [9] 3.95% | growth inhibition [10] 14.9% | viability increase [11] -0.48% | viability [12] 94% | viability [13] 92.3% | inhibition [14] 3.5% | RAM network inhibition [15] 6.03%
93.5%: viability [1]
85.2%: viability [6, 16]
